# According to paper PMC8384837, “Expanding the binding specificity for RNA recognition by a PUF domain”:
# Positions count from the first letter of the chain named.
# Tests used:
# Assay in all cases: yeast three-hybrid, YBZ-1, SC-Leu-His + 0.5 mM 3-AT, 4 days
# Conditions in all cases: tags: N-Gal4 AD-HA kept; label: inside an RPR1-promoter hybrid RNA with tandem MS2 sites; ssRNA
# [1] = target: PUM1 PUF domain R5-NDI (Homo sapiens, UniProt Q14671 828-1176, C1007N;R1008D;Q1011I)
# Method in brief: (§1)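 Matching RNA elements and Pumilio-1 PUF domain libraries, randomized at the three base-contacting residues of every repeat, were co-expressed from a centromeric plasmid in strain YBZ-1 (LexA–MS2 coat fusion, HIS3 reporter). The repeat regions were PCR-amplified and Illumina-sequenced from cells grown four days on SC-Leu (input) or SC-Leu-His + 0.5 mM 3-AT (selection). The interaction score is the log change in variant frequency from input to selection. It is computed in log2, with a pseudocount of 1 for absent variants.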
# [2] = target: PUM1 PUF domain R5-KYF (Homo sapiens, UniProt Q14671 828-1176, C1007K;R1008Y;Q1011F)
# Method in brief: as §1
# [3] = target: PUM1 PUF domain R5-SNR (Homo sapiens, UniProt Q14671 828-1176, C1007S;R1008N;Q1011R)
# Method in brief: as §1
# [4] = target: PUM1 PUF domain R5-DQR (Homo sapiens, UniProt Q14671 828-1176, C1007D;R1008Q;Q1011R)
# Method in brief: as §1
# [5] = target: PUM1 PUF domain R5-HRP (Homo sapiens, UniProt Q14671 828-1176, C1007H;Q1011P)
# Method in brief: as §1
# [6] = target: PUM1 PUF domain R1-GRS (Homo sapiens, UniProt Q14671 828-1176, S863G;Q867S)
# Method in brief: as §1
# [7] = target: PUM1 PUF domain R1-KSS (Homo sapiens, UniProt Q14671 828-1176, S863K;R864S;Q867S)
# Method in brief: as §1
# [8] = target: PUM1 PUF domain R5-QRW (Homo sapiens, UniProt Q14671 828-1176, C1007Q;Q1011W)
# Method in brief: as §1
# [9] = target: T1, PUM1 PUF domain R6-TYE (Homo sapiens, UniProt Q14671 828-1176, N1043T;Q1047E)
# T1 sequence: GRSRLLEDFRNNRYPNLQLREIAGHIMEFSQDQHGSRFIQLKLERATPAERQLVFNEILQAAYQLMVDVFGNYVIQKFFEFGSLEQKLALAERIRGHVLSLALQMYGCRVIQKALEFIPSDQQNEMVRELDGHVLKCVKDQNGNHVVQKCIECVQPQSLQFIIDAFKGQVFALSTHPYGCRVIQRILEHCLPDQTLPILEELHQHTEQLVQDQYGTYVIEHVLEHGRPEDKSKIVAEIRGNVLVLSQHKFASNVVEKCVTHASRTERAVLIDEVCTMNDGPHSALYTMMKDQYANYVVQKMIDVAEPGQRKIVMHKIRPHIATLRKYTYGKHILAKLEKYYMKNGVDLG
# Method in brief: as §1
# [10] = target: T2, PUM1 PUF domain R6-TWL (Homo sapiens, UniProt Q14671 828-1176, N1043T;Y1044W;Q1047L)
# T2 sequence: T1 sequence with Y217W, E220L
# Method in brief: as §1
# [11] = target: T3, PUM1 PUF domain R6-LYC (Homo sapiens, UniProt Q14671 828-1176, N1043L;Q1047C)
# T3 sequence: T1 sequence with T216L, E220C
# Method in brief: as §1
# [12] = target: PUM1 PUF domain R7-EFG (Homo sapiens, UniProt Q14671 828-1176, S1079E;N1080F;E1083G)
# Method in brief: as §1
# [13] = target: PUM1 PUF domain R8-QWN (Homo sapiens, UniProt Q14671 828-1176, N1122Q;Y1123W;Q1126N)
# Method in brief: as §1
# [14] = target: PUM1 PUF domain R8-KRA (Homo sapiens, UniProt Q14671 828-1176, N1122K;Y1123R;Q1126A)
# Method in brief: as §1
# [15] = target: PUM1 PUF domain R8-FHK (Homo sapiens, UniProt Q14671 828-1176, N1122F;Y1123H;Q1126K)
# Method in brief: as §1
# [16] = target: PUM1 PUF domain R3-ARC (Homo sapiens, UniProt Q14671 828-1176, C935A;Q939C)
# Method in brief: as §1
# [17] = target: PUM1 PUF domain R3-TWG (Homo sapiens, UniProt Q14671 828-1176, C935T;R936W;Q939G)
# Method in brief: as §1
# [18] = target: PUM1 PUF domain R3-GVE (Homo sapiens, UniProt Q14671 828-1176, C935G;R936V;Q939E)
# Method in brief: as §1
# [19] = target: PUM1 PUF domain R8-LWK (Homo sapiens, UniProt Q14671 828-1176, N1122L;Y1123W;Q1126K)
# Method in brief: as §1
# [20] = target: PUM1 PUF domain R3-GFF (Homo sapiens, UniProt Q14671 828-1176, C935G;R936F;Q939F)
# Method in brief: as §1
sequence,measurement,setting,value
GGCUAGAACUAGUGGAUCCCCCGGCGCCCGGCGGCUCGAGCCCGGGUAAGUGUUAAUAGUCUGCAUGCCGCCGGGCGCCAUGCCUGCAGGUCGACUCUAGAAAACAUG,binding signal,[1],3.04 log2 enrichment (interaction score)
same,binding signal,[2],3.92 log2 enrichment (interaction score)
same,binding signal,[3],4.01 log2 enrichment (interaction score)
same,binding signal,[4],1.66 log2 enrichment (interaction score)
same,binding signal,[5],3.28 log2 enrichment (interaction score)
GGCUAGAACUAGUGGAUCCCCCGGCGCCCGGCGGCUCGAGCCCGGGUAAGUGUAAAUCGUCUGCAUGCCGCCGGGCGCCAUGCCUGCAGGUCGACUCUAGAAAACAUG,binding signal,[6],2.75 log2 enrichment (interaction score)
same,binding signal,[7],4.09 log2 enrichment (interaction score)
GGCUAGAACUAGUGGAUCCCCCGGCGCCCGGCGGCUCGAGCCCGGGUAAGUGUCAAUAGUCUGCAUGCCGCCGGGCGCCAUGCCUGCAGGUCGACUCUAGAAAACAUG,binding signal,[3],6.17 log2 enrichment (interaction score)
same,binding signal,[4],3.91 log2 enrichment (interaction score)
same,binding signal,[8],0.43 log2 enrichment (interaction score)
same,binding signal,[5],1.78 log2 enrichment (interaction score)
GGCUAGAACUAGUGGAUCCCCCGGCGCCCGGCGGCUCGAGCCCGGGUAAGUGUGAAUAGUCUGCAUGCCGCCGGGCGCCAUGCCUGCAGGUCGACUCUAGAAAACAUG,binding signal,[8],4.36 log2 enrichment (interaction score)
GGCUAGAACUAGUGGAUCCCCCGGCGCCCGGCGGCUCGAGCCCGGGUAAGUGAAAAUAGUCUGCAUGCCGCCGGGCGCCAUGCCUGCAGGUCGACUCUAGAAAACAUG,binding signal,[9],3.51 log2 enrichment (interaction score)
same,binding signal,[10],5.21 log2 enrichment (interaction score)
same,binding signal,[11],3.19 log2 enrichment (interaction score)
GGCUAGAACUAGUGGAUCCCCCGGCGCCCGGCGGCUCGAGCCCGGGUAAGUCUAAAUAGUCUGCAUGCCGCCGGGCGCCAUGCCUGCAGGUCGACUCUAGAAAACAUG,binding signal,[12],3.46 log2 enrichment (interaction score)
GGCUAGAACUAGUGGAUCCCCCGGCGCCCGGCGGCUCGAGCCCGGGUAAGCGUAAAUAGUCUGCAUGCCGCCGGGCGCCAUGCCUGCAGGUCGACUCUAGAAAACAUG,binding signal,[13],3.25 log2 enrichment (interaction score)
same,binding signal,[14],2.55 log2 enrichment (interaction score)
same,binding signal,[15],3.34 log2 enrichment (interaction score)
GGCUAGAACUAGUGGAUCCCCCGGCGCCCGGCGGCUCGAGCCCGGGUAAGUGUAAUUAGUCUGCAUGCCGCCGGGCGCCAUGCCUGCAGGUCGACUCUAGAAAACAUG,binding signal,[16],1.82 log2 enrichment (interaction score)
same,binding signal,[17],0.73 log2 enrichment (interaction score)
GGCUAGAACUAGUGGAUCCCCCGGCGCCCGGCGGCUCGAGCCCGGGUAAGUGUAAGUAGUCUGCAUGCCGCCGGGCGCCAUGCCUGCAGGUCGACUCUAGAAAACAUG,binding signal,[16],0.43 log2 enrichment (interaction score)
same,binding signal,[18],3.97 log2 enrichment (interaction score)
same,binding signal,[17],4.61 log2 enrichment (interaction score)
GGCUAGAACUAGUGGAUCCCCCGGCGCCCGGCGGCUCGAGCCCGGGUAAGUGUAAAUAGUCUGCAUGCCGCCGGGCGCCAUGCCUGCAGGUCGACUCUAGAAAACAUG,binding signal,[19],4.16 log2 enrichment (interaction score)
same,binding signal,[10],0.99 log2 enrichment (interaction score)
same,binding signal,[16],3.8 log2 enrichment (interaction score)
same,binding signal,[14],1.2 log2 enrichment (interaction score)
same,binding signal,[20],5.53 log2 enrichment (interaction score)
same,binding signal,[11],3.91 log2 enrichment (interaction score)
